# Results from PMC4336329 (PLoS ONE, 2015).
# Screen size: about 310,000 compounds; about 14,000 (4.5%) showed an effect of 50% or more. The effect is printed as a negative number. The list comes from a sample in which strong results are over-represented; it also holds similar structures and randomly drawn compounds.
# Biological target: human ether-à-go-go-related gene (hERG) potassium channel (human, UniProt Q12809)
# Test: primary screen, population patch clamp on CHO cells stably expressing hERG; higher = less effect of the substance
# 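Note: peak tail current of the secondary pulse compared with the same well before compound.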
# Chain of human ether-à-go-go-related gene (hERG) potassium channel (Q12809 whole entry, looked up): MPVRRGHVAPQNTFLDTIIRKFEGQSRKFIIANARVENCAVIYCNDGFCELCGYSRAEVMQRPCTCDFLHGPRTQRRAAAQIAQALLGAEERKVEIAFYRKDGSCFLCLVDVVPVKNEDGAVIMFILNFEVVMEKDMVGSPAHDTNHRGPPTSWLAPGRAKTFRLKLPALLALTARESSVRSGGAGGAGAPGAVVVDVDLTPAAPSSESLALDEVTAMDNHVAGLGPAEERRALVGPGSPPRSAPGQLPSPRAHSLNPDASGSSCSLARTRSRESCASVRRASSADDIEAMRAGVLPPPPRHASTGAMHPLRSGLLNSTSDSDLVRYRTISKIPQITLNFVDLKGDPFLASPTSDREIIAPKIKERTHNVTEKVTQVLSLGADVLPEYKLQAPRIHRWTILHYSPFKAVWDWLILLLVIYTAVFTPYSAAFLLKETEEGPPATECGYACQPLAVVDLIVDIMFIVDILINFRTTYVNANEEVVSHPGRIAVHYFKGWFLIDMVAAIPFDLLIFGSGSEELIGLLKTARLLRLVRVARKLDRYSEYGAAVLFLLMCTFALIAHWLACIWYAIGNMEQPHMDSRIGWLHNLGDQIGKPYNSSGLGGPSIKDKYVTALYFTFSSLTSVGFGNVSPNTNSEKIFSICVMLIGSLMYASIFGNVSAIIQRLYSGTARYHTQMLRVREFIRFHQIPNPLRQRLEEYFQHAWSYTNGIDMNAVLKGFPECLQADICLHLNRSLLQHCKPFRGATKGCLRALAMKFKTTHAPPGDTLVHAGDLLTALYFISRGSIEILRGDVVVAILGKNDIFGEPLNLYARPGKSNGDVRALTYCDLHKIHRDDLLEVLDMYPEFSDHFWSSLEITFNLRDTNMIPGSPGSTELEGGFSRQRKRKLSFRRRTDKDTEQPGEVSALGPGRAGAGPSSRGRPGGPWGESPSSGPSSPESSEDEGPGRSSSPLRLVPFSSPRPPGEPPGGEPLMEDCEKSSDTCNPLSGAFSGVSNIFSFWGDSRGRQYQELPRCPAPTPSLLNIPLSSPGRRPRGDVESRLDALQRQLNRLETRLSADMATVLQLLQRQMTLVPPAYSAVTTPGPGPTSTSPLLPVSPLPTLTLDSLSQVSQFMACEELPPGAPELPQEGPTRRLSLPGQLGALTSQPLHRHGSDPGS
row,SMILES,"hERG current change (%, negative = inhibition) at 10uM"
1,Cc1ccc(C(C(=O)NC(C)(C)C)N(CCCN2CCOCC2)C(=O)c2ccc(-c3ccccc3)[nH]2)o1 (stereo not drawn),-76.5%
2,O=C(COC(=O)[C@H](Cc1ccccc1)N1C(=O)c2ccccc2C1=O)Nc1ccc2c(c1)OCO2,-8.45%
3,CCC1CCCCN1CC(O)COCc1cccc(OC)c1 (stereo not drawn),3.15%
4,c1cncc(-c2noc(C34CC5CC(CC(C5)C3)C4)n2)c1,-0.918%
5,CCCc1cc(=O)oc2c3c(cc(OCC(=O)NCCN4CCOCC4)c12)OC(C)(C)CC3,-18.3%
6,CC(C)NCc1cc(Br)ccc1OCc1ccccc1.Cl,-61.8%
7,O=C(CCC(=O)N1CCOc2ccccc21)NCCCc1ccccc1,-17.5%
8,CC(=O)Nc1ccc(NC(=O)C23CC4CC(C2)CC(n2cnc(Br)n2)(C4)C3)cc1,-63.4%
9,Cc1cc(Cl)ccc1NC(=O)CN1CCCC1,27.1%
10,COc1ccc(-c2csc(N)n2)cc1,-6.71%
11,CSCCC(NC(=O)COc1ccccc1)C(=O)N(C)Cc1cccc(F)c1 (stereo not drawn),-37.9%
12,COc1cc(NC(=O)C(=O)NCCN(C)C)c(OC)cc1Cl,8.41%
13,Cc1ccc(OCC(O)CN2CCN(c3ccc(C)cc3)CC2)cc1 (stereo not drawn),-28%
14,CCOc1ccc(C(C(=O)NC2CCCCC2)N(C(=O)Cc2cccs2)c2ccc(-n3cnnn3)c(OC)c2)cc1 (stereo not drawn),-15.7%
15,CC(=O)N1CCN(c2ccccc2NC(=O)c2cccs2)CC1,-43.8%
16,Cc1ccc(N(CC(O)CON=C2c3ccccc3-c3ccccc32)S(C)(=O)=O)cc1 (stereo not drawn),15.5%
17,COc1ccc(/C=N/NC(=O)c2ccccc2O)cc1CN1CCOCC1,-12.8%
18,CSc1ccc(CN2CCc3c([nH]c4ccccc34)C2)cc1,-52.7%
19,O=c1[nH]c(=O)c2nc3c4ccccc4c4ccccc4c3nc2[nH]1,4.75%
20,O=C(Nc1nnc(SCC(=O)N2CCOCC2)s1)C1CC(=O)N(c2ccc(F)cc2)C1 (stereo not drawn),15%
21,Cc1cc(N2CCc3ccccc32)n2ncnc2n1,-0.558%
22,Cc1ccc(OCc2nc(-c3ccccn3)n[nH]2)cc1,-15.7%
23,CC(=O)c1cn(-c2ccc(Cl)cc2)c(=O)n(Cc2ccc(Br)cc2)c1=O,-11.9%
24,COc1cc2c(c(OC)c1OC)-c1c(cc3c(c1OC)OCO3)C[C@H](C)[C@@](C)(O)C2,28.4%
